In ChEMBL document CHEMBL1157539, “Thousands of chemical starting points for antimalarial lead identification” (Nature, 2010) one finds Inhibition data, which are given here for 32 compounds.

Holding throughout (type): functional
For assay [1], the system named is Plasmodium falciparum. In words: GSK_TCMDC: Inhibition of Plasmodium falciparum 3D7 in whole red blood cells, using parasite LDH activity as an index of growth. Test compounds present at 2uM.
In assay [2] the test system is Plasmodium falciparum. Put plainly: GSK_TCMDC: Inhibition of Plasmodium falciparum Dd2 in whole red blood cells, using parasite LDH activity as an index of growth. Test compounds present at 2uM.
Assay [3] has as its system HepG2. Put plainly: GSK_TCMDC: Percent inhibition of human HepG2 cell line. Test compounds present at 10uM.

The Inhibition is the relative decrease from the control value, in per cent.

Structures are written as SMILES.

For `CN1CCN(Cc2ccc(-c3cc4c(Nc5ccc(OCc6cccc(F)c6)c(Cl)c5)ncnc4s3)[nH]2)CC1`, the Inhibition was found to be 100% in assay [1], 99% in assay [2] and 23% in assay [3].

`CCOC(=O)C1=C(C)N=c2sc(=Cc3cc(Cl)ccc3O)c(=O)n2C1c1ccc2c(c1)OCO2` (stereo unspecified): the Inhibition in assay [1] is listed as 96%; in assay [2], 91%; in assay [3], 0%.

`CCCC(=O)Nc1ccc(OCCCN(Cc2ccccc2C(F)(F)F)c2ccc(C#N)c(C(F)(F)F)c2)cc1`: the Inhibition in assay [1] worked out at 89%; in assay [2], 79%; in assay [3] it was 0%.

With `COC(=O)c1cccc(CNCc2cccc(-c3csc(-c4nc5ccccc5[nH]4)c3)c2)c1.O=C(O)C(F)(F)F`, the results for the Inhibition in assay [1], in assay [2] and in assay [3] were 100%, 44% and 0%, respectively.

Take `Cc1ccc2nc(-c3ccc(C(=O)NCc4ccc(Cl)c(Cl)c4)cc3)[nH]c2c1C`: the Inhibition worked out at 96% in assay [1], 26% in assay [2] and 19% in assay [3].

With `Cl.O=c1cc(NCCCNCc2sc(Br)c(Br)c2Br)[nH]c2ccccc12`, the Inhibition in assay [1] came out at 90%; in assay [2], 38%; in assay [3], 0%.

With `Cc1ccc(NC(=O)Nc2ccc(Cl)cc2)cc1-c1ccc(C(=O)Nc2ccncc2)cc1`, the figures for the Inhibition in assay [1], in assay [2] and in assay [3] were 99%, 63% and 54%, respectively.

As to `CCN(CC)CCCC(C)N=c1cc(C=Cc2ccccc2Cl)[nH]c2cc(Cl)ccc12.O=P(O)(O)O` (stereo unspecified), the Inhibition turned out to be 99% in assay [1], 77% in assay [2] and 0% in assay [3].

Take `CSc1ccccc1NC(=S)NC1CCN(CCCCCNC(=O)/C=C/c2ccc(Cl)c(Cl)c2)CC1`: the Inhibition in assay [1] turned out to be 98%; in assay [2] it was 27%; in assay [3] it was 19%.

Regarding `CCc1cc2c(Sc3nc4ccccc4[nH]3)ncnc2s1`, the Inhibition in assay [1] turned out to be 97%; in assay [2], 98%; in assay [3] it was 6%.

`CCCCCCNc1c2ccccc2nc2ccccc12.Cl`: the Inhibition in assay [1] was 97%; in assay [2] it was 32%; in assay [3], 24%.

Take `Cc1ccc(-n2c(Sc3ncnc4sccc34)nnc2N2CCCC2)cc1`: the Inhibition was 99% in assay [1], 100% in assay [2] and 0% in assay [3].

Consider `Br.COc1ccc(CC(C)CON2C(N)=NC(N)=NC2(C)C)cc1` (stereo unspecified), for which the Inhibition in assay [1] is recorded as 94%; in assay [2], 96%; in assay [3] it was 59%.

For `Cc1cccc(Cl)c1S(=O)(=O)N1CCCCC(c2ccc(C(F)(F)F)cc2)=N1`, the Inhibition came to 100% in assay [1], 100% in assay [2] and 5% in assay [3].

Turning to `CCCCc1ccc(-c2c(N)nc(N)nc2CC)cc1`, the Inhibition is 95% in assay [1], 0% in assay [2] and 63% in assay [3].

Take `Cc1ccc(O)cc1Nc1ccnc2cc(-c3ccncc3)ccc12.Cl`: the Inhibition in assay [1] amounted to 100%; in assay [2], 84%; in assay [3], 16%.

Regarding `Cc1cc(CN2CCCC(OC(c3ccc(F)cc3)c3ccc(F)cc3)C2)ccc1O` (stereo unspecified), the Inhibition in assay [1] is on record as 89%; in assay [2], 82%; in assay [3] it was 28%.

Consider `Fc1cccc(C=NN=c2cc[nH]c3ccccc23)c1`, for which the Inhibition was 100% in assay [1], 72% in assay [2] and 3% in assay [3].

As to `O=C(c1ccccc1)N1CCC(CN2CCOC(c3ccccc3)(c3ccccc3)C2)CC1`, the Inhibition is on record as 94% in assay [1], 95% in assay [2] and 14% in assay [3].

`Cl.N=C(N)NN=C1C=Cc2cccc3cccc1c23`: the figures for the Inhibition in assay [1], in assay [2] and in assay [3] were 100%, 49% and 9%, respectively.

With `Fc1ccc2c(NN=CC=Cc3ccccc3)ccnc2c1`, the figures for the Inhibition in assay [1], in assay [2] and in assay [3] were 100%, 98% and 0%, respectively.

Regarding `Cc1cccc2nc(-c3ccc(-c4cccc(C(=O)NCCc5cn(C)cn5)c4)s3)[nH]c12`, the Inhibition was determined as 92% in assay [1], 17% in assay [2] and 27% in assay [3].

Consider `COc1c(C2=CCN(CCCCNC(=O)c3ccc(-c4ccc(C#N)cc4)cc3)CC2)ccc2c1CCCC2`, for which the Inhibition stood at 94% in assay [1], 82% in assay [2] and 44% in assay [3].

As to `COc1ccc2c(NN=Cc3ccccc3Cl)ccnc2c1`, the Inhibition is 99% in assay [1], 46% in assay [2] and 10% in assay [3].

With `O=S(=O)(Nc1cccc(F)c1CNCc1ccccn1)c1ccc(Cl)c(Cl)c1`, the Inhibition in assay [1] is listed as 92%; in assay [2], 34%; in assay [3] it was 45%.

With `O=C(N1CCN(c2ccc(C(F)(F)F)cc2[N+](=O)[O-])CC1)C(Cl)(Cl)Cl`, the results for the Inhibition in assay [1], in assay [2] and in assay [3] were 100%, 99% and 29%, respectively.

Consider `Cc1ccc(S(=O)(=O)NC(=N)NC(N)=O)cc1`, for which the Inhibition in assay [1] was found to be 94%; in assay [2], 2%; in assay [3], 26%.

As to `COc1ccc(NC(=O)Nc2ccc(C)c(-c3ccc(C(=O)Nc4ccncc4)cc3)c2)cc1`, the values for the Inhibition in assay [1], in assay [2] and in assay [3] were 99%, 50% and 39%, respectively.

As to `COc1ccc2nccc([C@@H](O)CN3CCC(NCc4cc5cccc(OCc6ccccc6)c5[nH]4)CC3)c2c1`, the Inhibition came to 100% in assay [1], 40% in assay [2] and 13% in assay [3].

With `Cc1ccc(O)c(Nc2c3c(c(C#N)c4nc5ccccc5n24)CCC3)c1`, the Inhibition amounted to 85% in assay [1], 2% in assay [2] and 7% in assay [3].

`COc1cc(N)c(Cl)cc1C(=O)NC1CCC(NCC2CCCCC2)CC1.Cl` (stereo unspecified): the results for the Inhibition in assay [1], in assay [2] and in assay [3] were 90%, 85% and 18%, respectively.

As for `C=CCNC(=O)C(C)c1ccc2cc(OC)ccc2c1` (stereo unspecified), the Inhibition in assay [1] is on record as 92%; in assay [2], 90%; in assay [3], 4%.
